From PubChem BioAssay (Tox21)
Inconclusive results are not listed. Values without a mark were called inactive. The source made the active and inactive calls. Calls follow the shape of the dose curve; as a rule, active = well fitted activation curve with a large enough effect in the repeat runs; inconclusive = weak or mixed curves; inactive = no such curve, though single readings can be large or run the other way.

The compounds below were run against Aryl hydrocarbon receptor (Homo sapiens) (UniProt P35869) (assay: qHTS assay to identify small molecule that activate the aryl hydrocarbon receptor (AhR) signaling pathway (AID 743085; also: nearly all actives have a fitted effect of over 15% in size;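 as to activation: HG2L7.5c1 human HepG2 liver cells with stably integrated DRE-driven firefly reporter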)). Settings: HepG2 AhR-luc (HG2L7.5c1), luciferase, 24 h; series mostly up to 70.3 µM; activation: at the top concentration.
Aryl hydrocarbon receptor (Homo sapiens), sequence (P35869 whole entry, looked up): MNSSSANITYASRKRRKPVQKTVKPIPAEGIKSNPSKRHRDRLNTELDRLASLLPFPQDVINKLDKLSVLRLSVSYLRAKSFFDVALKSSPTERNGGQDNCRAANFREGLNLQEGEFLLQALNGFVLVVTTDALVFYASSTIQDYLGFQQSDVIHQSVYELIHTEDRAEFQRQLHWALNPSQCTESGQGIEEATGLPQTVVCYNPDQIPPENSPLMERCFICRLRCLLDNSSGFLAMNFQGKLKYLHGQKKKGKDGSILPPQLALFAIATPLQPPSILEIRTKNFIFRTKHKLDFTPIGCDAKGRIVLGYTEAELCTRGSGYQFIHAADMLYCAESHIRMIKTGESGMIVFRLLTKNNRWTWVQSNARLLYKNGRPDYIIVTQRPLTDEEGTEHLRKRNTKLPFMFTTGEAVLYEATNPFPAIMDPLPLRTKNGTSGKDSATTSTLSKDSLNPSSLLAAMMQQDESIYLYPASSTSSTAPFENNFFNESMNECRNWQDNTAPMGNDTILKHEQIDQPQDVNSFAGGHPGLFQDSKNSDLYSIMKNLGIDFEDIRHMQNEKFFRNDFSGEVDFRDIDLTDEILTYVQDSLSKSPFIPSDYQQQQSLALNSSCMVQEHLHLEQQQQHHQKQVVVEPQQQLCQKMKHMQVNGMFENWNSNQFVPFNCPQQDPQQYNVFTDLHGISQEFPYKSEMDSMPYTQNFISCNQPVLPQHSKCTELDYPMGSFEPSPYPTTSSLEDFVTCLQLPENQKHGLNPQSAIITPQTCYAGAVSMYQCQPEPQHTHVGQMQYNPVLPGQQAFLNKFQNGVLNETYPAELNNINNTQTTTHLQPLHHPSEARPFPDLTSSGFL
From the text: U.S. Tox21 Program National Center for Advancing Translational Sciences [NCATS] NIH Chemical Genomics Center [NCGC] U.S. Environmental Protection Agency [EPA] National Institutes of Environmental Health Sciences [NIEHS] National Toxicology Program [NTP] U.S. Food and Drug Administration [FDA] Tox21 Assay overview: The Aryl hydrocarbon Receptor (AhR), a member of the family of basic helix-loop-helix transcription factors, is crucial to adaptive responses to environmental changes. AhR mediates cellular responses to environmental pollutants such as aromatic hydrocarbons through induction of phase I and II enzymes but also interacts with other nuclear receptor signaling pathways. A cell based HepG2-AhR-luc assay (HG2L7.5c1 cell line, developed by Dr. Michael S. Denison, University of California at Davis, was used to assess the activation of AhR. HepG2 (human hepatocellular carcinoma) cells were stably transfected with an Ah receptor-responsive firefly luciferase reporter gene plasmid containing 20 dioxin responsive elements and luciferase reporter gene. Increased luciferase activity can be used to identify the compounds that induce AhR activation.
Tox21 Assay Protocol Summary: 4000 cells in 5 uL/well were dispensed into white wall/solid bottom 1536-well plates using a Multidrop Combi (Thermo Fisher Scientific Inc., Waltham, MA) dispenser. After the assay plates were incubated at 37C for 5 h, 23 nL of compound or DMSO vehicle was transferred to the assay plates by a pintool station (Kalypsys, San Diego, CA). The plates were incubated at 37C for 24 hr. After 1 ul/well of CellTiter-Fluor reagent (Promega, Madison, WI) was added into the assay plates using a Flying Reagent Dispenser (FRD) (Aurora Discovery, CA), the assay plates were incubated at 37C for 30 min. The fluorescence intensity in the plates was measured using a ViewLux plate reader (PerkinElmer, Shelton, CT), followed by the addition of 4 uL of ONE-Glo Luciferase Assay reagent (Promega) using an FRD (Aurora Discovery). After the assay plates were incubated at room temperature for 30 min, luminescence intensity was measured using a ViewLux plate reader (Perkin Elmer).
% is scaled to controls: 0 for no effect and ±100 for the full control effect; potency is read from the fitted curve at half-maximal effect.

| SMILES | activation | Potency |
| --- | --- | --- |
| CN1CCC(=C2c3ccccc3CCc3cccnc32)CC1 | -0.0146% |  |
| NC(N)=NCCN1CCCCCCC1 | 0.731% [at 32.5 µM] |  |
| O=C(c1ccccc1)C1(O)CCCCC1 | -0.117% |  |
| CCCC[N+](C)(CCCC)CCCC | -0.0074% |  |
| CCC(C(=O)NC(=O)NC(C)=O)c1ccccc1 (stereo not given) | -1.2% |  |
| CCCCCC(=O)OCCc1ccccc1 | -0.426% |  |
| CC(=O)N1C[C@H](O)C[C@H]1C(=O)O | -1.47% |  |
| CCCOC(=O)CC | -0.683% |  |
| CNC(=O)Nc1ccc(Cl)c(Cl)c1 |  | 54.5 µM (active) |
| COCCOC[C@H](CC1(C(=O)NC2CCC(C(=O)O)CC2)CCCC1)C(=O)Oc1ccc2c(c1)CCC2 (stereo not given in full) | -0.343% |  |
| O=[N+]([O-])c1ccc(/C=N\O)o1 | 0.068% |  |
| CCCCOCCOC(=O)CCCCCCCCC(=O)OCCOCCCC | -0.574% |  |
| CCCC(C)C(=O)OCC (stereo not given) | -1.04% |  |
| Cc1ncc([C@@H](CCCCCCc2ccc3c(n2)NCCC3)CC(=O)O)cn1 | -0.722% |  |
| C[N+](C)(CCOc1ccccc1)Cc1cccs1 | -1.32% |  |
| CC(C)C1CCC(O)CC1 (stereo not given) | -0.92% |  |
| Cc1ncc(COP(=O)(O)O)c(C=O)c1O | 0.0143% |  |
| CCCc1ncc(C[n+]2ccccc2C)c(N)n1 | -1.27% [at 32.5 µM] |  |
| C=CCOCC(O)CO (stereo not given) | -0.136% |  |
| CN(C)CCN(C)CCN(C)C | 0.748% |  |

| SMILES | activation | Potency |
| --- | --- | --- |
| CCCCOCCOC(=O)COc1cc(Cl)c(Cl)cc1Cl | 2.9% |  |
| CC1=C(C/C=C(\C)CCC[C@H](C)CCC[C@H](C)CCCC(C)C)C(=O)c2ccccc2C1=O |  | 26.6 µM (active) |
| CC(=O)c1cnccn1 | 3.84% [at 95 µM] |  |
| CCCCCCCCN1CCCC1=O | -0.2% |  |
| O=CN(CCO)CCO | -0.956% |  |
| Cc1cc(C)c(N=Nc2c(O)c(S(=O)(=O)O)cc3cc(S(=O)(=O)O)ccc23)cc1C | -3.38% [at 8.47 µM] |  |
| Cc1ccc(C(=O)c2ccccc2)cc1 | 6.57% |  |
| CC(C)(C)c1ccc(-c2ccc(C(C)(C)C)cc2)cc1 | -0.651% |  |
| O=C1c2ccccc2C(=O)c2cc(O)ccc21 |  | 61.2 µM (active) |
| O=C(CO)[C@@H](O)[C@H](O)[C@@H](O)CO | 1.62% |  |
| CCOc1ccccc1OCC | -0.542% |  |
| O=Cc1cccc(Br)c1 | -2.29% [at 95 µM] |  |
| C=C[Si](OC(C)=O)(OC(C)=O)OC(C)=O | 2.63% |  |
| CC(N)C12CC3CC(CC(C3)C1)C2 (stereo not given) | -0.476% |  |
| [Ca+2] | -0.0735% |  |
| O=C1CCCCCCCCCCCCCCO1 | 1.77% |  |
| C=C(C)C(=O)OCCOCCOCCOCCOC(=O)C(=C)C | -0.177% |  |
| C1CCC2=NCCCN2CC1 | 0.319% |  |
| CCC(=O)OCc1ccccc1 | 0.79% |  |
| CC[C@H]1OC(=O)[C@H](C)[C@@H](O[C@H]2C[C@@](C)(OC)[C@@H](O)[C@H](C)O2)[C@H](C)[C@@H](O[C@@H]2O[C@H](C)C[C@H](N(C)C)[C@H]2O)[C@](C)(OC)C[C@@H](C)C(=O)[C@H](C)[C@@H](O)[C@]1(C)O |  | inactive |
